Reference: the supplement of paper PMC9588786
± gives the standard deviation of the averaged measurements.

system: HT-1080; experiment: relative cell viability with RSL3 co-treatment (fraction of control); higher = stronger protection from RSL3-induced ferroptosis (higher viability); settings: 10 µM
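Note: viability read as CCK-8 absorbance at 450 nm in cells co-exposed to the GPX4 inhibitor RSL3, relative to a 0.01% DMSO vehicle control.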

Compound	relative cell viability
Clc1ccc(C2(c3ccc(-c4cn[nH]c4)cc3)CCNCC2)cc1	0.373 ± 0.068
CN1CCN(CCOc2cc(OC3CCOCC3)c3c(Nc4c(Cl)ccc5c4OCO5)ncnc3c2)CC1 [Saracatinib (AZD0530)]	0.727 ± 0.16
COc1c(C)c(C(=O)c2ccc(N)c(C(=O)O)c2)n2ccccc12	0.653 ± 0.14
CC[C@@H]1C(=O)N(C)c2cnc(Nc3ccc(C(=O)N[C@H]4CC[C@H](N5CCN(CC6CC6)CC5)CC4)cc3OC)nc2N1C(C)C [Volasertib (BI 6727)]	0.397 ± 0.15
CC(C)NC[C@@H](C(=O)N1CCN(c2ncnc3c2[C@H](C)C[C@H]3O)CC1)c1ccc(Cl)cc1 [Ipatasertib (GDC-0068)]	0.697 ± 0.12
O=C(O)c1ccc(N2C(=O)/C(=C\c3ccc(-c4ccc([N+](=O)[O-])cc4)o3)C=C2c2ccccc2)cc1	1.24 ± 0.092
Cc1ccc(C(=O)Nc2cccc(C(F)(F)F)c2)cc1Nc1nc(-c2cccnc2)nc2c1cnn2C	0.473 ± 0.23
C=CC(=O)Nc1cccc(Oc2nc(Nc3ccc(N4CCN(C)CC4)cc3)nc3ccsc23)c1	0.55 ± 0.082
CN(C)Cc1cccc(N/C(=C2\C(=O)Nc3cc(C(N)=O)ccc32)c2ccccc2)c1	0.627 ± 0.045
O=C(Nc1ccc(OC(F)(F)F)cc1)c1sccc1NCc1ccnc2ccccc12	0.57 ± 0.095
COc1ccc(-c2ccc3ncc4c(c3c2)n(-c2ccc(N3CCNCC3)c(C(F)(F)F)c2)c(=O)n4C)cn1	0.29 ± 0.087
Cc1ccccc1CN1C2=NCCN2C(=O)C2=C1CCN(Cc1ccccc1)C2 [TIC10 Analogue]	0.62 ± 0.079
N#C/C(=C(/N)Sc1ccc(N)cc1)c1ccccc1C(F)(F)F	0.913 ± 0.038
CO[C@H]1C[C@@H]2CC[C@@H](C)[C@@](O)(O2)C(=O)C(=O)N2CCCC[C@H]2C(=O)O[C@H]([C@H](C)C[C@@H]2CC[C@@H](OC(=O)C(C)(CO)CO)[C@H](OC)C2)CC(=O)[C@H](C)/C=C(\C)[C@@H](O)[C@@H](OC)C(=O)[C@H](C)C[C@H](C)/C=C/C=C/C=C/1C	0.367 ± 0.11
CCc1nc(-c2cccc(C)c2)c(-c2ccnc(NC(=O)c3ccccc3)c2)s1	0.783 ± 0.1
CC(C)[C@H](CO)Nc1nc(Nc2cccc(Cl)c2)c2ncn(C(C)C)c2n1 [Purvalanol A]	0.65 ± 0.09
CC(C)(O)CC(=O)NCCn1ccc2ncnc(Nc3ccc(Oc4cccc(C(F)(F)F)c4)c(Cl)c3)c21	0.567 ± 0.04
O=C(NCCO)c1cccc(-c2cc(Nc3ccc(OC(F)(F)F)cc3)ncn2)c1	0.713 ± 0.13
COc1cc(-c2cc(-c3ccc(N4CCNCC4)cc3)cnc2C)cc(OC)c1OC	0.74 ± 0.075
Cc1ccc(NC(=O)c2cccc(C(C)(C)C#N)c2)cc1Nc1ccc2ncn(C)c(=O)c2c1	0.507 ± 0.047

Compound	relative cell viability
CC(C)CCN1c2nc(Nc3cc(F)c(O)c(F)c3)ncc2N(C)C(=O)C1C (centres undefined)	0.717 ± 0.14
O=C1NC(=O)/C(=C/c2cccc(C(F)(F)F)c2)S1	0.807 ± 0.015
CC(C)(C#N)c1ccc(N2C(=O)OCc3cnc4ccc(-c5cnc6ccccc6c5)cc4c32)cc1	0.45 ± 0.18
NC(=O)c1cnc(N[C@@H]2CCCC[C@@H]2N)nc1Nc1cccc(-n2nccn2)c1	0.56 ± 0.11
Cn1cc(-c2ccc3nnc(C(F)(F)c4ccc5ncccc5c4)n3n2)cn1	0.743 ± 0.04
C[C@@H]1COCCN1c1cc(C2([S@](C)(=N)=O)CC2)nc(-c2cc[nH]c3nccc2-3)n1	0.777 ± 0.06
CCCS(=O)(=O)Nc1ccc(F)c(C(=O)c2c[nH]c3ncc(-c4ccc(Cl)cc4)cc23)c1F [Vemurafenib (PLX4032, RG7204)]	0.323 ± 0.091
CN1CCC(CNc2ccc3ncc(-c4cccc(OC(F)(F)F)c4)n3n2)CC1 [SGI-1776 free base]	0.507 ± 0.16
O=C(O)C(Cc1ccccc1[N+](=O)[O-])=NNc1nc(-c2ccc(Cl)c(Cl)c2)cs1 (mixture of isomers)	1.27 ± 0.046
Nc1ccc(-c2ccc3ncc4ccc(=O)n(-c5cccc(C(F)(F)F)c5)c4c3c2)cn1 [Torin 2]	0.687 ± 0.047
Cc1cn(-c2cc(NC(=O)c3ccc(C)c(Nc4nccc(-c5cccnc5)n4)c3)cc(C(F)(F)F)c2)cn1 [Nilotinib (AMN-107)]	0.507 ± 0.021
Cc1ccc2nc(NCCN)c3ncc(C)n3c2c1	0.703 ± 0.015
COc1cc2ncnc(Nc3cccc(Cl)c3F)c2cc1OC(=O)N1CCN(C)C[C@H]1C	0.617 ± 0.025
O=C1NC(=O)C(=Cc2ccc(-c3ccc(F)cc3)o2)S1 (stereo in doubt)	0.887 ± 0.11
O=C(Nc1ccc(-c2ccnc(Nc3ccc(N4CCOCC4)cc3)n2)cc1)C1CCCN1 (centres undefined)	0.443 ± 0.1
Cc1cc(Nc2cc(N3CCN(C)CC3)nc(/C=C/c3ccccc3)n2)n[nH]1	0.203 ± 0.1
CC(C)(CCCCCC(O)CCCCCC(C)(C)C(=O)O)C(=O)O	0.843 ± 0.078
Oc1c2ccccc2c2c3c(cccc13)N=N2	0.71 ± 0.036
C=CC(=O)Nc1ccc2ncnc(Nc3cccc(Br)c3)c2c1	0.593 ± 0.055
